# According to publication PMC7862700, “An all-to-all approach to the identification of sequence-specific readers for epigenetic DNA modifications on cytosine”:
# Assays:
# Assay in all cases: DAPPL (digital affinity profiling via proximity ligation, sequencing); 10 mM Tris-HCl pH 7.5, 50 mM NaCl, 1 mM DTT, 4% glycerol, room temperature, 30 min; GST-TFs on glutathione beads, 16-mer random dsDNA library, 0.1% formaldehyde crosslink after washing; high values mean tight binding
# FEV = molecular target: T1, FEV (Homo sapiens, UniProt Q99581 1-238); settings: protein: recombinant; tags: N-terminal GST; dsDNA, one strand shown
# T1 sequence: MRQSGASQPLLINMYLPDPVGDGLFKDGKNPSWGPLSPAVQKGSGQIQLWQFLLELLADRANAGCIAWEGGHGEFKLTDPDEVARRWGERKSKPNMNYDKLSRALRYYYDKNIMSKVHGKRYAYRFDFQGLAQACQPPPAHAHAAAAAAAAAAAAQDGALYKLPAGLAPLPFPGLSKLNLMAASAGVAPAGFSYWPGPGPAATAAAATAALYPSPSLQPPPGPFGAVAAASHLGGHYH
# Outline: (§1)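 Binding signal is given per hexamer as its read frequency for a factor divided by its frequency in the tag-only sample. GST-fused human transcription factors were expressed in yeast, captured on glutathione beads, barcoded with DNA and pooled with that sample, then incubated with 200 nmole of a 16-mer random double-stranded DNA library in Tris/NaCl/DTT/glycerol buffer for 30 min at room temperature. The pools were then washed, crosslinked, proximity-ligated, amplified by PCR and sequenced on an Illumina NextSeq500.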
# ETV5 = ETV5 (Homo sapiens, UniProt P41161 1-510); settings: protein: recombinant; tags: N-terminal GST; dsDNA, one strand shown
# Outline: as §1
# HSF1 = HSF1 (Homo sapiens, UniProt Q00613 1-529); settings: protein: recombinant; tags: N-terminal GST; chain copies: 3; dsDNA, one strand shown
# Outline: as §1
# SPIC = molecular target: T2, SPIC (Homo sapiens, UniProt Q8N5J4 1-248); settings: protein: recombinant; tags: N-terminal GST; dsDNA, one strand shown
# T2 sequence: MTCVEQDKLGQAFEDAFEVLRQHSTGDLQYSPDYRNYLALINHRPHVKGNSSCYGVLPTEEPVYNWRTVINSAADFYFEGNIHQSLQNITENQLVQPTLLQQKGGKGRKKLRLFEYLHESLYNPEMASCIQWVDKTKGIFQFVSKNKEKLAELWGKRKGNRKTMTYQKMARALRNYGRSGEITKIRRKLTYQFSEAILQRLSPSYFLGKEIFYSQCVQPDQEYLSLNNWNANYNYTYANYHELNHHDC
# Outline: as §1
# ELF4 = ELF4 (Homo sapiens, UniProt Q99607 1-663); settings: protein: recombinant; tags: N-terminal GST; dsDNA, one strand shown
# Outline: as §1
# ELK4 = molecular target: T3, ELK4 (Homo sapiens, UniProt P28324-2 1-405); settings: protein: recombinant; tags: N-terminal GST; dsDNA, one strand shown
# T3 sequence: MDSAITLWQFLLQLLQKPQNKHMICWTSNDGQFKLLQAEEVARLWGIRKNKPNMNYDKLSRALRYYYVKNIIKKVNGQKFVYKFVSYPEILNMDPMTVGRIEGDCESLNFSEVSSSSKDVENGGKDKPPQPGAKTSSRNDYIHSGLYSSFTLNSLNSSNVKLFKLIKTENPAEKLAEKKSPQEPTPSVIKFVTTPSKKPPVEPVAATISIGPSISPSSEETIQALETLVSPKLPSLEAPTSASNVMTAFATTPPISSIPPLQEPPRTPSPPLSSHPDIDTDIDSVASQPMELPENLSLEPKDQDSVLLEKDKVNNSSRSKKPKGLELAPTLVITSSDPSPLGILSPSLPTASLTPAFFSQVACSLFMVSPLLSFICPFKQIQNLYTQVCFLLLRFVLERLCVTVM
# Outline: as §1
# ETV2 = molecular target: T4, ETV2 (Homo sapiens, UniProt O00321 1-342); settings: protein: recombinant; tags: N-terminal GST; dsDNA, one strand shown
# T4 sequence: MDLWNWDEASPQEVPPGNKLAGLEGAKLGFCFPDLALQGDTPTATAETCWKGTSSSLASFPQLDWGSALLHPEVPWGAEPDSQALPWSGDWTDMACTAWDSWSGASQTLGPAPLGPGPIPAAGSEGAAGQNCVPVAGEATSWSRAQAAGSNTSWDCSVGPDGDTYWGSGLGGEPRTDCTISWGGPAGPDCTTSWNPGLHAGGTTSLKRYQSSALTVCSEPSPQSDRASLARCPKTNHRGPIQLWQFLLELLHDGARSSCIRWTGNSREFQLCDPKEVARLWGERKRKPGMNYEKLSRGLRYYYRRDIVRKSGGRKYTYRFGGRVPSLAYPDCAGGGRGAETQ
# Outline: as §1
# ELF3 = molecular target: T5, ELF3 (Homo sapiens, UniProt P78545 1-371); settings: protein: recombinant; tags: N-terminal GST; dsDNA, one strand shown
# T5 sequence: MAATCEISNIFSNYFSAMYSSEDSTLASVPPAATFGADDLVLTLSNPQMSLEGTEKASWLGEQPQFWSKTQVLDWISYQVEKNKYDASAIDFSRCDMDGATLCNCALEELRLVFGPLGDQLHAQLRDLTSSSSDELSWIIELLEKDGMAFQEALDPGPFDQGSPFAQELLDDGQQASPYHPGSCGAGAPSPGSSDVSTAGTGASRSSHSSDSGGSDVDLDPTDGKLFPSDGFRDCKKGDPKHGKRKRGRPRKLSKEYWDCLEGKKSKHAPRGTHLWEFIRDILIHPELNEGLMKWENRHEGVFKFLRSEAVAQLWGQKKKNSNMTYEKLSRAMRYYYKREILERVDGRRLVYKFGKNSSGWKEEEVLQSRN
# Outline: as §1
# CRX = CRX (Homo sapiens, UniProt O43186 1-299); settings: protein: recombinant; tags: N-terminal GST; dsDNA, one strand shown
# Outline: as §1
# ETV1 = ETV1 (Homo sapiens, UniProt P50549 1-477); settings: protein: recombinant; tags: N-terminal GST; dsDNA, one strand shown
# Outline: as §1
# ERF = molecular target: T6, ERF (Homo sapiens, UniProt P50548 1-548); settings: protein: recombinant; tags: N-terminal GST; dsDNA, one strand shown
# T6 sequence: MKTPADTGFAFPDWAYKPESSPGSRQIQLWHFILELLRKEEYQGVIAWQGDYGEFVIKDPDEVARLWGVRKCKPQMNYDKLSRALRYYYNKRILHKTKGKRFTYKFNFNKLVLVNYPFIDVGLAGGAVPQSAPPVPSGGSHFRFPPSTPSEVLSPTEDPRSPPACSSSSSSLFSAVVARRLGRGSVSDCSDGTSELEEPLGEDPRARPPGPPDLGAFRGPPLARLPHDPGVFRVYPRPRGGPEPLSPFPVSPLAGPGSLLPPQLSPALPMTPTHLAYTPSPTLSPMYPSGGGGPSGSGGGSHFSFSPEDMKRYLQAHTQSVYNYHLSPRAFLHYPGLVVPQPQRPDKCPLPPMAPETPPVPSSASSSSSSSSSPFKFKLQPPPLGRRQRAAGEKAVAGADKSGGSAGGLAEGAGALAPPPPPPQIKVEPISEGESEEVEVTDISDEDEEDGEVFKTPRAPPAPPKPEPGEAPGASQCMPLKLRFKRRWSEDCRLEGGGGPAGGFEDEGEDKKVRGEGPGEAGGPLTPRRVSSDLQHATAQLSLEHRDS
# Outline: as §1
# ETV3L = molecular target: T7, ETV3L (Homo sapiens, UniProt Q6ZN32 1-361); settings: protein: recombinant; tags: N-terminal GST; dsDNA, one strand shown
# T7 sequence: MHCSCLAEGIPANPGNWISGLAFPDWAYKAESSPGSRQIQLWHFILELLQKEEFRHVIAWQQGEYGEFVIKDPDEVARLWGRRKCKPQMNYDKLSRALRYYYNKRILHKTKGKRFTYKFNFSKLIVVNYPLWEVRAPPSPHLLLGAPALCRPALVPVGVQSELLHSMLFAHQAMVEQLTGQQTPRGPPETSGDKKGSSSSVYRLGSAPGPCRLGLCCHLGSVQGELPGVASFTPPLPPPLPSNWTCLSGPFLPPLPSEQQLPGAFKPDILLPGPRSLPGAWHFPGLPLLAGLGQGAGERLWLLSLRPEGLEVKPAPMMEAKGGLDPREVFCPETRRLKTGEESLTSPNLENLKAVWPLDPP
# Outline: as §1
# ETS2 = molecular target: T8, ETS2 (Homo sapiens, UniProt P15036 1-469); settings: protein: recombinant; tags: N-terminal GST; dsDNA, one strand shown
# T8 sequence: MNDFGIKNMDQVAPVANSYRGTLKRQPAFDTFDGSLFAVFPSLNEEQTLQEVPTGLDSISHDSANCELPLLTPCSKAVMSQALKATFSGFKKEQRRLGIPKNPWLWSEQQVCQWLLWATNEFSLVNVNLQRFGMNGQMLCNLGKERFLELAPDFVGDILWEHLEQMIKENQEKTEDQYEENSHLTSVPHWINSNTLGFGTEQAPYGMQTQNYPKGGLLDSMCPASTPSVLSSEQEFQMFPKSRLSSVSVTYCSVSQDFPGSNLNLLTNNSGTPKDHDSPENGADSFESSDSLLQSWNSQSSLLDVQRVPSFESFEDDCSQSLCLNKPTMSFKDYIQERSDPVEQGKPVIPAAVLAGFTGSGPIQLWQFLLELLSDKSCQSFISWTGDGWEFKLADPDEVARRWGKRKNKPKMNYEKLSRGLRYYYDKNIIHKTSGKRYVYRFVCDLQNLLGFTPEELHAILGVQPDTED
# Outline: as §1
# SPDEF = molecular target: T9, SPDEF (Homo sapiens, UniProt O95238 1-335); settings: protein: recombinant; tags: N-terminal GST; dsDNA, one strand shown
# T9 sequence: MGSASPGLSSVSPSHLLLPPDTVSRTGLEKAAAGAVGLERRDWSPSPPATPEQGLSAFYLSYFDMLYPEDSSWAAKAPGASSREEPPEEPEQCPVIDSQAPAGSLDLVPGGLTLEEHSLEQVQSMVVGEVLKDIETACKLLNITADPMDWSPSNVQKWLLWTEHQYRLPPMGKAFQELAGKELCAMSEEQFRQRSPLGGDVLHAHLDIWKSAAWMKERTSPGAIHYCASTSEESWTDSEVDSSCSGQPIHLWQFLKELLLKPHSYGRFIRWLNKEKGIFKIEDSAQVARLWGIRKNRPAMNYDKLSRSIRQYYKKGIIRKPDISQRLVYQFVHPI
# Outline: as §1
# ETV7 = molecular target: T10, ETV7 (Homo sapiens, UniProt Q9Y603 1-341); settings: protein: recombinant; tags: N-terminal GST; dsDNA, one strand shown
# T10 sequence: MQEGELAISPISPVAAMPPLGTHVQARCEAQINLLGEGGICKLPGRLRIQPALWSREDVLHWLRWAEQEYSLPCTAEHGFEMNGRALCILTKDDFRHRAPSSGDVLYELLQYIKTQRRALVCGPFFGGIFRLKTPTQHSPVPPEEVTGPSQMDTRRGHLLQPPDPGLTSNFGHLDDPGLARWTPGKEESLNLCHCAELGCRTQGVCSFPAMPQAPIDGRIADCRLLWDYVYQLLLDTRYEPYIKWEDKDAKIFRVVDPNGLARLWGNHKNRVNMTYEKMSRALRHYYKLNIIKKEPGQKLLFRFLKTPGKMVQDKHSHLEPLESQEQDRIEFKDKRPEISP
# Outline: as §1
# ELF5 = molecular target: T11, ELF5 (Homo sapiens, UniProt Q9UKW6-2 1-255); settings: protein: recombinant; tags: N-terminal GST; dsDNA, one strand shown
# T11 sequence: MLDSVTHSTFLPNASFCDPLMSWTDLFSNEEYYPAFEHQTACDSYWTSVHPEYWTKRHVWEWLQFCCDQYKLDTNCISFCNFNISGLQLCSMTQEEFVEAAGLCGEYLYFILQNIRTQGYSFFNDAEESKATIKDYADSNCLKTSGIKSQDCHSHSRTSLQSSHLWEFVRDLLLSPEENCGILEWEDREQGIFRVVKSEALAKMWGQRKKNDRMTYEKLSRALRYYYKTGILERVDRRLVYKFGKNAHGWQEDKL
# Outline: as §1
# ETV3 = molecular target: T12, ETV3 (Homo sapiens, UniProt P41162-2 1-143); settings: protein: recombinant; tags: N-terminal GST; dsDNA, one strand shown
# T12 sequence: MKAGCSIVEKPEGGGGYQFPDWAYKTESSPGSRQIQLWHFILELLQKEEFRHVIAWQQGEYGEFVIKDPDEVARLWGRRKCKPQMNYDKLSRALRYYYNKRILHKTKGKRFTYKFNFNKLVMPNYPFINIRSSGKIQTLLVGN
# Outline: as §1
# ETV6 = ETV6 (Homo sapiens, UniProt P41212 1-452); settings: protein: recombinant; tags: N-terminal GST; dsDNA, one strand shown
# Outline: as §1
# Sequence of ETV6 (P41212 whole entry): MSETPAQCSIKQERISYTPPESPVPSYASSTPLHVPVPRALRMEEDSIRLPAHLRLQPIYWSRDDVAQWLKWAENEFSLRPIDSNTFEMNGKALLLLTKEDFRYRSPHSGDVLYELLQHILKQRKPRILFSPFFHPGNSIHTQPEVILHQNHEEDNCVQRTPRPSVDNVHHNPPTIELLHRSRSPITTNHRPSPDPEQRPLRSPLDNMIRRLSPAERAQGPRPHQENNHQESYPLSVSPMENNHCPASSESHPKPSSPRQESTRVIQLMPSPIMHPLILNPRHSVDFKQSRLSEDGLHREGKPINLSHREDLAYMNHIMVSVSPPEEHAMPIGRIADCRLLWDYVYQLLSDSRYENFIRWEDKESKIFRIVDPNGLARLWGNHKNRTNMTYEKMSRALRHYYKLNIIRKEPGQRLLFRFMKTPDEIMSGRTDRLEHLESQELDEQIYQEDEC
# Sequence of ETV1 (P50549 whole entry): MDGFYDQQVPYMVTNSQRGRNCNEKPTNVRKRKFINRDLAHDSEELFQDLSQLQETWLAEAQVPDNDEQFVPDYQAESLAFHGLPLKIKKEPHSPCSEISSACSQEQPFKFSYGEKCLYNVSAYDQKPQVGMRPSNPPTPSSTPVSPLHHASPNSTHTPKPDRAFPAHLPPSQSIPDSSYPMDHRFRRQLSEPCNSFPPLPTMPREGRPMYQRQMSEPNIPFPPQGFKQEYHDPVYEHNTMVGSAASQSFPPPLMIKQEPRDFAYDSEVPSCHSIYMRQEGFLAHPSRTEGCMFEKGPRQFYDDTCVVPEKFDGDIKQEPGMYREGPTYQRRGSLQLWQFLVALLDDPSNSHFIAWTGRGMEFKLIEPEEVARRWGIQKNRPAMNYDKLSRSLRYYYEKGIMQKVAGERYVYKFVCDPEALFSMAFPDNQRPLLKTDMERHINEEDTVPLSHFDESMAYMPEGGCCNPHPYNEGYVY
# Sequence of ETV5 (P41161 whole entry): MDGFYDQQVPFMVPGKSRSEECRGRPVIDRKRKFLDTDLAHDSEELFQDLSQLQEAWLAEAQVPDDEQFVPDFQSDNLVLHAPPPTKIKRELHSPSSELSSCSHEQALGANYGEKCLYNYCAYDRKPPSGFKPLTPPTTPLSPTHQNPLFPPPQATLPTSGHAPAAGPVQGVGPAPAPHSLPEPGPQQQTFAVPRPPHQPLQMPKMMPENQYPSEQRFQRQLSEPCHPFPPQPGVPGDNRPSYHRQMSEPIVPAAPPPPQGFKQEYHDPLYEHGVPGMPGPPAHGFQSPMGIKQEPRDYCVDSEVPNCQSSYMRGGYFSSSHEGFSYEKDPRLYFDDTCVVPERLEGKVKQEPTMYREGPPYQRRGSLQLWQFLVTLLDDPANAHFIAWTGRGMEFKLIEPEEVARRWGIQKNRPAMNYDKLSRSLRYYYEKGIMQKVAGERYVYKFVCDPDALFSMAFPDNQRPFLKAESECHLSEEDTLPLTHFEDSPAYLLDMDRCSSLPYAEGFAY
# Sequence of ELF4 (Q99607 whole entry): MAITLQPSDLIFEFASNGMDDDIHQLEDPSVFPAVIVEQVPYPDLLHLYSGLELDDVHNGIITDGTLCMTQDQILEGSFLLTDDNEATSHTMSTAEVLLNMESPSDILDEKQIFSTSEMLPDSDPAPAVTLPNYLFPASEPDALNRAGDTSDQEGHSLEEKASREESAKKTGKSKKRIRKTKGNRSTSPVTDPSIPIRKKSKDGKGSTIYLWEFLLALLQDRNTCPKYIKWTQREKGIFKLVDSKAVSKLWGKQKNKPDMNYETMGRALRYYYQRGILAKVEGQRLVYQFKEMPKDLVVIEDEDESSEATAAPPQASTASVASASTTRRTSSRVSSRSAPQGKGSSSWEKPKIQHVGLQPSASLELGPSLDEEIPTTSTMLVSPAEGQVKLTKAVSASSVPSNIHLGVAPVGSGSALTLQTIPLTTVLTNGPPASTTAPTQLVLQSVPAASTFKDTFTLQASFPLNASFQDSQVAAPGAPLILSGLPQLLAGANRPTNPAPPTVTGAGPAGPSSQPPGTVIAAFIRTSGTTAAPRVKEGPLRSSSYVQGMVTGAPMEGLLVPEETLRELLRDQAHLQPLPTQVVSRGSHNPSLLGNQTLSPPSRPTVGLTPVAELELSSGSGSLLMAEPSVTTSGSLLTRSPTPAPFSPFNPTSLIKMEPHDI
# Sequence of HSF1 (Q00613 whole entry): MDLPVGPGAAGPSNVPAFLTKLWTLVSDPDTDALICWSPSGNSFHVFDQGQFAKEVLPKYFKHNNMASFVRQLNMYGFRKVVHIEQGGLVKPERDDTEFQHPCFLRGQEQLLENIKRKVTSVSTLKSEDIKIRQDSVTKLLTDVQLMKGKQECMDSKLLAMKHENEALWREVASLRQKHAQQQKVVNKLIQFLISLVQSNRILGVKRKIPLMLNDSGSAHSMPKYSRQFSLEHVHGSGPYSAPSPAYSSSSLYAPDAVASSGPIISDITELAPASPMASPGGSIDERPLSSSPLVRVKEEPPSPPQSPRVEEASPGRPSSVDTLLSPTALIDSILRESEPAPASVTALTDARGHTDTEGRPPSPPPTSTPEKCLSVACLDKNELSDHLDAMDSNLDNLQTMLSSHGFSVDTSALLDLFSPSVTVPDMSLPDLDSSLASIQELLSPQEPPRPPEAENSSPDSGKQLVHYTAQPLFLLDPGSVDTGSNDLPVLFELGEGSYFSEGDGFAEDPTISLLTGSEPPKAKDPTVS
# Sequence of CRX (O43186 whole entry): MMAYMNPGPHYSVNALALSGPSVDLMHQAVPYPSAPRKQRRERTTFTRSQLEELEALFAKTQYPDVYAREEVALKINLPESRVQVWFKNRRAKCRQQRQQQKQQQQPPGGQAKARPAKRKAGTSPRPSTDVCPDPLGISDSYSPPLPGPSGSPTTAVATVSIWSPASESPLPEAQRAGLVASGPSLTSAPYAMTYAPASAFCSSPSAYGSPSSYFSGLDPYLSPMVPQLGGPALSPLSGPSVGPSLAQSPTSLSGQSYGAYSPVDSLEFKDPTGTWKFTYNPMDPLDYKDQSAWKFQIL
sequence,measurement,setting,value
GCTTCC,binding signal,FEV,"4.3 fold enrichment (6-mer frequency, TF over GST control)"
same,binding signal,ETV5,"3.97 fold enrichment (6-mer frequency, TF over GST control)"
same,binding signal,HSF1,"1.47 fold enrichment (6-mer frequency, TF over GST control)"
same,binding signal,SPIC,"3.3 fold enrichment (6-mer frequency, TF over GST control)"
same,binding signal,ELF4,"3.18 fold enrichment (6-mer frequency, TF over GST control)"
same,binding signal,ELK4,"2.98 fold enrichment (6-mer frequency, TF over GST control)"
same,binding signal,ETV2,"3.44 fold enrichment (6-mer frequency, TF over GST control)"
same,binding signal,ELF3,"3.14 fold enrichment (6-mer frequency, TF over GST control)"
same,binding signal,CRX,"1.19 fold enrichment (6-mer frequency, TF over GST control)"
same,binding signal,ETV1,"3.62 fold enrichment (6-mer frequency, TF over GST control)"
same,binding signal,ERF,"3.06 fold enrichment (6-mer frequency, TF over GST control)"
same,binding signal,ETV3L,"3.36 fold enrichment (6-mer frequency, TF over GST control)"
same,binding signal,ETS2,"3.56 fold enrichment (6-mer frequency, TF over GST control)"
same,binding signal,SPDEF,"3.67 fold enrichment (6-mer frequency, TF over GST control)"
same,binding signal,ETV7,"3.14 fold enrichment (6-mer frequency, TF over GST control)"
same,binding signal,ELF5,"4.78 fold enrichment (6-mer frequency, TF over GST control)"
same,binding signal,ETV3,"3.8 fold enrichment (6-mer frequency, TF over GST control)"
same,binding signal,ETV6,"4.28 fold enrichment (6-mer frequency, TF over GST control)"
